From PubChem BioAssay come the findings set out here.

Test [1] can be described thus: antimalarial activity against Dd2 strain (AID 2302;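 active = growth inhibition above 50% at the single 2 µM test dose, taken to imply half-maximal potency below 2 µM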;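 also: 0% = DMSO untreated growth and 100% = chloroquine plus artemisinin killed control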). The conditions noted are these: P. falciparum Dd2 in RBCs, LDH growth readout, 72 h; at 2 µM; hits give high values.
A short description of test [2]: HepG2 cytotoxicity, primary screen, cytotoxicity control for P. falciparum antimalarial project, cell-based, ATP luminescence (AID 2303;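 active = inhibition above 50%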;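 also: 0% = DMSO wells and 100% = digitonin-killed cells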). The conditions noted are these: HepG2 viability, 24-48 h, at 10 µM, hits give high values.
For test [3], the target named is L-lactate dehydrogenase (Plasmodium falciparum (isolate CDC / Honduras)) (UniProt Q27743). Nature of the test: PfLDH activity inhibition – cell lysate, 3D7 strain, counter-screen for P. falciparum growth inhibition project (AID 2304).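 Also: 0% = vehicle and 100% = reference inhibitor.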 The conditions noted are these: P. falciparum 3D7 crude extract, LDH APAD/NBT absorbance; at 2 µM; hits give high values.
The nature of test [4]: inhibition of 3D7 malaria parasite growth – strain 3D7 (AID 2306).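 Also: 0% = DMSO wells and 100% = chloroquine plus artemisinin control wells.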 The conditions noted are these: P. falciparum 3D7 erythrocytic growth, LDH absorbance, 72 h; at 2 µM; hits give high values.
The target of test [5] is Calcium-dependent protein kinase 1 (Plasmodium falciparum (isolate 3D7)) (UniProt P62344). The experiment in a line: PfCDPK1 kinase inhibitors, biochemical, TCAMS library (AID 1159585; cut-off not given, nearly all actives have IC50 up to about 0.98 µM;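 also: inhibitors leave more ATP so luminescence rises with inhibition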). The conditions noted are these: recombinant PfCDPK1, Kinase-Glo ATP depletion luminescence.
Test [6] deals with Plasmodium falciparum protein kinase 6 (PK6, PF3D7_1337100) (UniProt Q8IDW1). Nature of the test: PfPK6 kinase inhibitors, biochemical, TCAMS library (AID 1159586). The conditions noted are these: recombinant PfPK6, Kinase-Glo ATP depletion luminescence.
In test [7] the target is Protein kinase 7 (PK7), Plasmodium falciparum 3D7 (PF3D7_0213400) (UniProt Q7YTF7). The experiment in a line: inhibition of Plasmodium PK7 catalytic activity – biochemical, TCAMS antimalarial set, Kinase-Glo luminescence (AID 1159587). Particulars: recombinant PfPK7, Kinase-Glo ATP depletion luminescence. On the technique in general: In Kinase-Glo more light means more ATP remaining.

Test [8] has as its target Calcium-dependent protein kinase 4 (Plasmodium falciparum (isolate 3D7)) (UniProt Q8IBS5). Nature of the test: PfCDPK4 kinase inhibitors, biochemical, TCAMS library (AID 1159588; cut-off not given, nearly all actives have IC50 up to about 0.91 µM). The conditions noted are these: recombinant PfCDPK4, Kinase-Glo ATP depletion luminescence.

A number with no mark means an inactive call. For some of these results: Potency and affinity values are given separately. Calls of active or inactive are those of the source. Unless noted, no rule for the calls is given here.

What is called inhibition is the change of the read-out against control, counted positive when it falls.

Chain of Calcium-dependent protein kinase 4 (Plasmodium falciparum (isolate 3D7)) (Q8IBS5 whole entry, looked up): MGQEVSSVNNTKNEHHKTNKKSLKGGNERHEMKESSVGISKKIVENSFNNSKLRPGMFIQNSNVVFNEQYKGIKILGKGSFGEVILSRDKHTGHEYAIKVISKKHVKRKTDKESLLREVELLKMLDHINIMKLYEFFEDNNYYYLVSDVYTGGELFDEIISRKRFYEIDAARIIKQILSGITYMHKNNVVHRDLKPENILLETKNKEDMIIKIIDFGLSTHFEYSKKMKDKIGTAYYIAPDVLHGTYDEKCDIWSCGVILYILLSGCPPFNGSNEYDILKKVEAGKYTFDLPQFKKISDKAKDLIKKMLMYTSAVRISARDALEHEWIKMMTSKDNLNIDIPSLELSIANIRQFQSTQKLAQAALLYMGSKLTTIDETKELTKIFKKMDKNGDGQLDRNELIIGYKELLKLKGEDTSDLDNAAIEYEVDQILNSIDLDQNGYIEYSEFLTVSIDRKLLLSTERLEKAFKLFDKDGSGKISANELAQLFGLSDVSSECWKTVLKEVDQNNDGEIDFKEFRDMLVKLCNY
Chain of L-lactate dehydrogenase (Plasmodium falciparum (isolate CDC / Honduras)) (Q27743 whole entry, looked up): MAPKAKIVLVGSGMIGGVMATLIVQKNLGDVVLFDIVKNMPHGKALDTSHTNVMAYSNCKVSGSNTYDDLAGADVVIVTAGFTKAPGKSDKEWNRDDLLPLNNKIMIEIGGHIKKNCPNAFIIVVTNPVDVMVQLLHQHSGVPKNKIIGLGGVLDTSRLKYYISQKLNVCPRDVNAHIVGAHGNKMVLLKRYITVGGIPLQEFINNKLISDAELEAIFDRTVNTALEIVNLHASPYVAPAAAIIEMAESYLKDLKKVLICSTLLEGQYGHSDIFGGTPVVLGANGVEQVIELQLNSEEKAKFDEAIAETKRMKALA
Chain of Calcium-dependent protein kinase 1 (Plasmodium falciparum (isolate 3D7)) (P62344 whole entry, looked up): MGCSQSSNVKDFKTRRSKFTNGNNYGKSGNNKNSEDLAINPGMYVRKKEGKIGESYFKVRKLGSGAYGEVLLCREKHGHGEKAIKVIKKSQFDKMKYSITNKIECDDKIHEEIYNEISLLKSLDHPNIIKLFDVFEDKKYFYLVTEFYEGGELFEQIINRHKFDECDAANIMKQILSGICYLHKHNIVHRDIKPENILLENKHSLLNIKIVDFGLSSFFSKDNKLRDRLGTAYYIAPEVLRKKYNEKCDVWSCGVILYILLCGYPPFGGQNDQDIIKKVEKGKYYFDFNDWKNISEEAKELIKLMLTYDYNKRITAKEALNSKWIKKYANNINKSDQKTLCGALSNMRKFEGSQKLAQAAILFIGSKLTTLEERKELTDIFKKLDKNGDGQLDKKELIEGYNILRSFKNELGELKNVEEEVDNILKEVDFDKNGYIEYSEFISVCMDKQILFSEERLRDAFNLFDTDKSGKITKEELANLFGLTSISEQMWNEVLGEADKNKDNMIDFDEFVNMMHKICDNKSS
Chain of Plasmodium falciparum protein kinase 6 (PK6, PF3D7_1337100) (Q8IDW1 1-305): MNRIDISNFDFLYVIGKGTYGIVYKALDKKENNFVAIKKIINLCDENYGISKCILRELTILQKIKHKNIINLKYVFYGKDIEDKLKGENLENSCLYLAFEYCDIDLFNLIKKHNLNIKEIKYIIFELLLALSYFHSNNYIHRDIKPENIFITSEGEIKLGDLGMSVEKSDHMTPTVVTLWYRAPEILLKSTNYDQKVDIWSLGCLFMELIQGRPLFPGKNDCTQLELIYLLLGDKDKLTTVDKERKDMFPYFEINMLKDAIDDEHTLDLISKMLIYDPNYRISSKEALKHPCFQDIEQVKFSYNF
Chain of Protein kinase 7 (PK7), Plasmodium falciparum 3D7 (PF3D7_0213400) (Q7YTF7 1-343): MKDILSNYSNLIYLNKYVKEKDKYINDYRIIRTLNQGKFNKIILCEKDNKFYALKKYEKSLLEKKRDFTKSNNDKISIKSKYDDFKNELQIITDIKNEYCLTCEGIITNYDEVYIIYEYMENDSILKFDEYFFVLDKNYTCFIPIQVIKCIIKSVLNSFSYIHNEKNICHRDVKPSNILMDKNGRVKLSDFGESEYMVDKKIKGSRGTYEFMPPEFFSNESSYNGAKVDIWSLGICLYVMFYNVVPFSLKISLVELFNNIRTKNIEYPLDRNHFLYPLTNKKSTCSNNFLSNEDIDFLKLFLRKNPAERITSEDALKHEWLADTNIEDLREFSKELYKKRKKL

For `COc1cccc(OC(C)(C)c2nc(N[C@@H](C)c3ccccc3)c3cn[nH]c3n2)c1`, the values for the growth inhibition in test [1] and in test [4] were 69% (active) and 89% (active), respectively. For the same compound, the inhibition in test [2] is 44%; in test [3], -4%. Moreover, the outcome in test [5], in test [6], in test [7] and in test [8] was inactive.

Turning to `COc1cc(C2CCCCC2)c(OC)cc1CC1c2cc(O)c(Cl)cc2CCN1C` (stereo not given), the growth inhibition in test [1] and in test [4] was 100% (active) in each case. In addition, the inhibition in test [2] was 12%; in test [3] it was 4%. The result in test [5], in test [6], in test [7] and in test [8] was inactive.

Consider `O=C(Nc1cccc(-c2ccc(-c3nc4ccc(F)cc4[nH]3)s2)c1)c1cccnc1`, for which the values for the growth inhibition in test [1] and in test [4] were 72% (active) and 100% (active), respectively. Also, the inhibition in test [2] was 46%; in test [3] it was -5%. For the same compound, the outcome in test [5], in test [6], in test [7] and in test [8] was inactive.

In the case of `Clc1cccc(Nc2ccc3c(N4CCCCC4)ncnc3n2)c1`, the figures for the growth inhibition in test [1] and in test [4] were 93% (active) and 97% (active), respectively. Besides, the inhibition in test [2] is 54% (active); in test [3], 0%. For the same compound, the result in test [5], in test [6], in test [7] and in test [8] was inactive.

Take `C[C@@H](C(=O)N1CCOCC1)N1CC[C@H](NS(=O)(=O)c2ccc3ccnc(N)c3c2)C1=O`: the growth inhibition in test [1] was 61% (active); in test [4], 84% (active). Also, the results for the inhibition in test [2] and in test [3] were -6% and -4%, respectively. Besides, the result in test [5], in test [6], in test [7] and in test [8] was inactive.

`O=C(/C=C/c1ccc(Cl)c(Cl)c1)NCCCCCN1CCC(C(=O)Nc2ccc(Cl)c(Cl)c2)CC1`: the growth inhibition in test [1] was 0%; in test [4] it was 98% (active). In addition, the inhibition in test [2] is 73% (active); in test [3], -2%. Also, the result in test [5], in test [6], in test [7] and in test [8] was inactive.

As for `c1ccc2[nH]c(Nc3ccc(Nc4nc5ccccc5[nH]4)cc3)nc2c1`, the growth inhibition in test [1] was 27%; in test [4], 98% (active). In addition, the inhibition in test [2] is -3%; in test [3], 1%. Also, the result in test [5], in test [6], in test [7] and in test [8] was inactive.

With `FC(F)(F)c1ccc2nccc(NCc3ccccc3)c2c1`, the growth inhibition in test [1] is 56% (active); in test [4] it was 93% (active). In addition, the inhibition is 18% in test [2] and -9% in test [3]. Also, the outcome in test [5], in test [6], in test [7] and in test [8] was inactive.

For `O=C(CN1CCN(S(=O)(=O)C=Cc2ccccc2)CC1)Nc1cc(C(F)(F)F)ccc1Cl`, the results for the growth inhibition in test [1] and in test [4] were 63% (active) and 96% (active), respectively. Also, the inhibition in test [2] was 23%; in test [3], 5%. For the same compound, the outcome in test [5], in test [6], in test [7] and in test [8] was inactive.

For `Cc1noc(-c2ccc3c(c2)CCN(CCC2CCC(NC(=O)/C=C/c4ccc(F)cc4)CC2)CC3)n1` (stereo not given), the figures for the growth inhibition in test [1] and in test [4] were 39% and 91% (active), respectively. The values for the inhibition in test [2] and in test [3] were 44% and 3%, respectively. Moreover, the outcome in test [5], in test [6], in test [7] and in test [8] was inactive.

Turning to `CON(C)C(=O)[C@@H](CCCCNC(=O)OCc1ccccc1)NC(=O)OC(C)(C)C`, the growth inhibition in test [1] is -1%; in test [4], 98% (active). In addition, the results for the inhibition in test [2] and in test [3] were 5% and -4%, respectively. For the same compound, the result in test [5], in test [6], in test [7] and in test [8] was inactive.

As to `CC(C)COc1cc(C(=O)Nc2cnc3ccccc3c2)ccc1[N+](=O)[O-]`, the growth inhibition in test [1] is 56% (active); in test [4], 97% (active). In addition, the inhibition in test [2] is 19%; in test [3], -1%. Also, the result in test [5], in test [6], in test [7] and in test [8] was inactive.

Consider `CCCCn1c(Sc2ccc(C#N)c([N+](=O)[O-])c2)nnc1-c1cc(OC)cc(OC)c1`, for which the figures for the growth inhibition in test [1] and in test [4] were 70% (active) and 94% (active), respectively. Further, the inhibition in test [2] is 7%; in test [3], 2%. Further, the result in test [5], in test [6], in test [7] and in test [8] was inactive.

`CN1CCC(Oc2ccc(CN3CC[C@H](NC(=O)c4ccc(Cl)c(F)c4)C3)c3ccccc23)C1` (stereo not given in full): the values for the growth inhibition in test [1] and in test [4] were 65% (active) and 101% (active), respectively. The inhibition in test [2] is 51% (active); in test [3] it was 3%. Also, the outcome in test [5], in test [6], in test [7] and in test [8] was inactive.

As for `COc1ccc(NC(=O)Nc2ccc(C)c(-c3ccc(C(=O)NCCN4CCCC4)cc3)c2)cc1`, the figures for the growth inhibition in test [1] and in test [4] were 1% and 95% (active), respectively. The inhibition in test [2] is 18%; in test [3] it was 3%. Besides, the outcome in test [5], in test [6], in test [7] and in test [8] was inactive.

For `N#Cc1ccc(CN2CCC(NC(=O)c3ccc(-c4nnc(-c5cccc6ccccc56)o4)cc3)CC2)cc1`, the growth inhibition in test [1] is 14%; in test [4], 98% (active). Besides, the inhibition in test [2] is 37%; in test [3] it was -2%. The result in test [5], in test [6], in test [7] and in test [8] was inactive.

On to `CN(C)CCNC(=O)c1ccc2c(c1)n(C1CCN(S(=O)(=O)c3ccc(-c4ccccc4)cc3)CC1)c(=O)n2CC1CCCCC1`, for which the growth inhibition in test [1] is 66% (active); in test [4], 100% (active). Further, the inhibition in test [2] was 47%; in test [3], -2%. Moreover, the outcome in test [5], in test [6], in test [7] and in test [8] was inactive.

As for `CCCc1cc(N2CCC(N3CCCC3)CC2)nc(Nc2ccc(Cl)cc2)n1`, the growth inhibition in test [1] was 9%; in test [4], 96% (active). In addition, the figures for the inhibition in test [2] and in test [3] were 29% and -2%, respectively. Also, the result in test [5], in test [6], in test [7] and in test [8] was inactive.

As for `CCCC(C)NC[C@@H](O)[C@H](Cc1ccccc1)NC(=O)c1cc(C2CCCC2)cc(N2CCCCS2(=O)=O)c1` (stereo not given in full), the results for the growth inhibition in test [1] and in test [4] were 99% (active) and 98% (active), respectively. Further, the inhibition was 8% in test [2] and 3% in test [3]. For the same compound, the result in test [5], in test [6], in test [7] and in test [8] was inactive.

Turning to `COc1ccc(CNCCc2cccs2)cc1-c1cccc(S(=O)(=O)NCCN2CCCC2)c1`, the growth inhibition is 41% in test [1] and 98% (active) in test [4]. For the same compound, the inhibition is 56% (active) in test [2] and -1% in test [3]. For the same compound, the outcome in test [5], in test [6], in test [7] and in test [8] was inactive.
